Structures can show the parent of a compound that is named as a salt.
What follows are molecules tested on MARIMO (assay: cell viability relative to vehicle control; higher = less cytotoxic). Conditions: 10 µM; SRSF2 genotype: SRSF2 P95H/wt.
How it was run: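 Mutant clones made by CRISPR editing and their isogenic wild-type counterparts, from four leukaemia lines, were exposed to a single 10 µM dose of each library compound for 48 h. The supernatant was then removed and CellTiter-Glo luminescence was read. Viability was reported as percent of the on-plate vehicle control.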

Row | SMILES | cell viability
1 | Cc1csc(-c2nnc(Nc3ccc(Oc4ncccc4-c4ccnc(N)n4)cc3)c3ccccc23)c1 | 91.6%
2 | CN1CCC(c2c(O)cc(O)c3c(=O)cc(-c4ccccc4Cl)oc23)C(O)C1 (stereo not given) [Flavopiridol (Alvocidib) HCl] | 11.1%
3 | Cc1ccc(C(C)C)c(O)c1 [Thymol] | 97.9%
4 | CN1CCN(c2ccc(Nc3cc(-c4cccc(-n5ccc6cc(C7CC7)cc(F)c6c5=O)c4CO)cn(C)c3=O)nc2)CC1 | 18.2%
5 | NS(N)(=O)=O [Sulfamide] | 98.6%
6 | COc1ccc(Oc2cc(C)c(-c3csc(NC(=O)c4ccncc4)n3)c(C)c2)cc1 | 37.8%
7 | Cc1c(O)c(=O)ccn1C [Deferiprone] | 90.6%
8 | CCCCCCNC(=O)n1cc(F)c(=O)[nH]c1=O [Carmofur] | 74.1%
9 | C[C@@H]1COCCN1c1cc(C2([S@](C)(=N)=O)CC2)nc(-c2cc[nH]c3nccc2-3)n1 | 19.2%
10 | Cc1nc(Nc2cnn(C3CCNCC3)c2)nc2c1N(C)C(=O)c1cc3ccccc3cc1N2C | 50.7%
11 | CCCOc1ccc2[nH]c(NC(=O)OC)nc2c1 [Oxibendazole] | 6.59%
12 | COC1=CC(=O)c2ccccc2C1=O [2-Methoxy-1,4-naphthoquinone] | 46.3%
13 | CC(=O)c1ccc2c(c1)c1cc(C(C)=O)ccc1n2CCNC(C)C | 5.2%
14 | CC(C(=O)O)c1ccc2c(c1)CC(=O)c1ccccc1S2 (stereo not given) [Zaltoprofen] | 96.8%
15 | CC(C)Oc1ccc(C(=O)N[C@H](CNC(=O)CN(C)C)Cc2ccc(-c3cn4cccc([C@H](C)O)c4n3)cc2)cc1Cl | 34.6%
16 | NC(=O)c1cccc2cn(-c3ccc([C@@H]4CCCNC4)cc3)nc12 [MK-4827(Niraparib) tosylate] | 48.4%
17 | O=C(O)Cc1ccccc1Nc1c(Cl)cccc1Cl [Diclofenac Sodium] | 103%
18 | C#CC1(O)CC[C@H]2[C@@H]3CCC4=CC(=O)CC[C@@H]4[C@H]3CC[C@@]21CC (stereo not given in full) [Norgestrel] | 95.6%

Row | SMILES | cell viability
19 | COC(=O)C1=C(C)NC(C)=C(C(=O)OCCN2CCN(C(c3ccccc3)c3ccccc3)CC2)C1c1cccc([N+](=O)[O-])c1 (stereo not given) [Manidipine (Manyper)] | 60.2%
20 | CN(C)N(C)C(=O)[C@@]1(Cc2ccccc2)CCCN(C(=O)[C@@H](Cc2c[nH]c3ccccc23)NC(=O)C(C)(C)N)C1 [Anamorelin] | 70.5%
21 | O=C(O)CCCCC(CCSCc1ccccc1)SCc1ccccc1 (stereo not given) | 99.6%
22 | COc1ccc(C(=O)C(=O)c2ccc(OC)cc2)cc1 | 95.5%
23 | CNC(=O)c1cc(Oc2ccc(NC(=O)Nc3ccc(Cl)c(C(F)(F)F)c3)cc2)ccn1 [Sorafenib Tosylate] | 35.8%
24 | C[C@@H](O)[C@H]1C(=O)N2C(C(=O)O)=C(S[C@@H]3CN[C@H](C(=O)N(C)C)C3)[C@H](C)[C@H]12 [Meropenem] | 94.7%
25 | COC(=O)C1=C(C)NC(C)=C(C(=O)OCC(C)C)C1c1ccccc1[N+](=O)[O-] (stereo not given) [Nisoldipine] | 56.3%
26 | COc1cccc(/C=N/N(C(=O)C(F)(F)F)c2ccc(C)cc2C)c1 | 83.5%
27 | CN(CC(=O)N(Cc1ccc(C2CCCCC2)cc1)c1ccc(C(=O)O)cc1)S(=O)(=O)c1c(F)c(F)c(F)c(F)c1F | 10.3%
28 | C=CC(=O)Nc1cccc(Oc2nc(Nc3ccc(N4CCN(C)CC4)cc3)ncc2Cl)c1 | 29.4%
29 | CO[C@@]12[C@H](COC(N)=O)C3=C(C(=O)C(C)=C(N)C3=O)N1C[C@@H]1N[C@@H]12 [Mitomycin C] | 5.24%
30 | Clc1cccc(-c2nnnn2Cc2cccnc2)c1Cl | 102%
31 | Cc1cccc(Nc2ccncc2S(=O)(=O)NC(=O)NC(C)C)c1 [Torsemide (Demadex)] | 101%
32 | O=c1cc(-c2ccc(O)cc2)oc2cc(O)c([C@@H]3O[C@H](CO)[C@@H](O)[C@H](O)[C@H]3O)c(O)c12 [Isovitexin] | 92.1%
33 | C=C1[C@@H]2CC[C@@H](C2)C1(C)C [Camphene] | 102%
34 | CN(C)c1cccc(-c2c3c(=O)n(-c4ccccc4Cl)[nH]c3cc(=O)n2C)c1 | 109%
35 | CO[C@H]1C[C@@H]2CC[C@@H](C)[C@@](O)(O2)C(=O)C(=O)N2CCCC[C@H]2C(=O)O[C@H]([C@H](C)C[C@@H]2CC[C@H](n3cnnn3)[C@H](OC)C2)CC(=O)[C@H](C)/C=C(\C)[C@@H](O)[C@@H](OC)C(=O)[C@H](C)C[C@H](C)/C=C/C=C/C=C/1C [Zotarolimus (ABT-578)] | 77%

— the supplement of paper PMC10981050
